In article PMC6753376:

These substances were tested against CCT7 (UniProt Q99832) (assay: cross-linking mass spectrometry). Conditions: lysate.
Sequence of CCT7 (Q99832 whole entry): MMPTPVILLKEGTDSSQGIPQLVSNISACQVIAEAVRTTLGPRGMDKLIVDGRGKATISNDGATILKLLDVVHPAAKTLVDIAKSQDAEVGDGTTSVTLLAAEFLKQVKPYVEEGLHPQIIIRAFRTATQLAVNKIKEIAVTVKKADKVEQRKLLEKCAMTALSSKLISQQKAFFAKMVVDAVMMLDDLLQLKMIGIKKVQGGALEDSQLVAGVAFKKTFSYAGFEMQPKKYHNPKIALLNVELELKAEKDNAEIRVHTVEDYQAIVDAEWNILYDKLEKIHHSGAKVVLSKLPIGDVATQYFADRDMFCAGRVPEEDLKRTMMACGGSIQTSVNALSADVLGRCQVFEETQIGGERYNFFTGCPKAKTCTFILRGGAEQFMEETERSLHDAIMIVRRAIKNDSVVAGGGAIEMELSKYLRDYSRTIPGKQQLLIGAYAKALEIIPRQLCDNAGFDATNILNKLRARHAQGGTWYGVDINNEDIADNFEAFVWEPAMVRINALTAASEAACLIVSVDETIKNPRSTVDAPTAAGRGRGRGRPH

Sequence of USO1, O60763 (O60763 whole entry): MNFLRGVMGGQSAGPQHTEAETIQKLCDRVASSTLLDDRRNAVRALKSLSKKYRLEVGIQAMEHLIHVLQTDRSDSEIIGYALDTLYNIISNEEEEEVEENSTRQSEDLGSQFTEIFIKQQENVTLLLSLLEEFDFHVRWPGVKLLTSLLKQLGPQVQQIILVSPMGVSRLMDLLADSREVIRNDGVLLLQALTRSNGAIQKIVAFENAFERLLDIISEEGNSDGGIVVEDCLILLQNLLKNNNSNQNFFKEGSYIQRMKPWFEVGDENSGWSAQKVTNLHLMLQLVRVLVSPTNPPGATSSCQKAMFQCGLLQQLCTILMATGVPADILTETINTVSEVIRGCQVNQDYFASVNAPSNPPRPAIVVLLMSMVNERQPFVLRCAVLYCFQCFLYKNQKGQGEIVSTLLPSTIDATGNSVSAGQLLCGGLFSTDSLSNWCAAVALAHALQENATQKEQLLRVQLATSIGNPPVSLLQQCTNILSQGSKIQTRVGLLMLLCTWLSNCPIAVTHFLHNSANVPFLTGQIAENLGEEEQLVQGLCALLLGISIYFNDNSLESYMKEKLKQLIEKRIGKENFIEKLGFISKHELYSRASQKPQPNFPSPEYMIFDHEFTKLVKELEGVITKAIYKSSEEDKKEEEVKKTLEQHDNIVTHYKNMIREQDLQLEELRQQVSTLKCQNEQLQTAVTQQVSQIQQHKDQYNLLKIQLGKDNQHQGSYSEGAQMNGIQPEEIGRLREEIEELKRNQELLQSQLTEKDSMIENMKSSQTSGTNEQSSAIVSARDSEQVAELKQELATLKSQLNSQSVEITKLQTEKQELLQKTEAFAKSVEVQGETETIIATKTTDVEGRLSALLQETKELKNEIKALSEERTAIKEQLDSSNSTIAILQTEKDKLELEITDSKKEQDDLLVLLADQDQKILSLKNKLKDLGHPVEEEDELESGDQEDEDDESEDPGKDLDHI
Sequence of CCT8, P50990 (P50990 whole entry): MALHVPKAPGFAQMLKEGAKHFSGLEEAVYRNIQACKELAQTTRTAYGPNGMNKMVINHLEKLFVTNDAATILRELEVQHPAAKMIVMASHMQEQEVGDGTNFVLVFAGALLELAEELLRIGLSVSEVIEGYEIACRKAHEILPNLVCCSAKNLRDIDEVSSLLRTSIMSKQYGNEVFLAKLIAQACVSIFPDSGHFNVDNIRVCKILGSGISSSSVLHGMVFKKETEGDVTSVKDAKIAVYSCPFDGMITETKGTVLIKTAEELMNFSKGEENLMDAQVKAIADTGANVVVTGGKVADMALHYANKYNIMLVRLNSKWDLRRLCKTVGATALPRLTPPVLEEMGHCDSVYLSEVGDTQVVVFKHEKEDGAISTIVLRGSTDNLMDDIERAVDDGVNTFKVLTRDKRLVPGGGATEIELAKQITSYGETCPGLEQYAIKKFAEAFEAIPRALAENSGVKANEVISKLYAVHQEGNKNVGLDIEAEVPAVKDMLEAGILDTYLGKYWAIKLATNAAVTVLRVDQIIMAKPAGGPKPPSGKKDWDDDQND
Sequence of CCT5, P48643 (P48643 whole entry): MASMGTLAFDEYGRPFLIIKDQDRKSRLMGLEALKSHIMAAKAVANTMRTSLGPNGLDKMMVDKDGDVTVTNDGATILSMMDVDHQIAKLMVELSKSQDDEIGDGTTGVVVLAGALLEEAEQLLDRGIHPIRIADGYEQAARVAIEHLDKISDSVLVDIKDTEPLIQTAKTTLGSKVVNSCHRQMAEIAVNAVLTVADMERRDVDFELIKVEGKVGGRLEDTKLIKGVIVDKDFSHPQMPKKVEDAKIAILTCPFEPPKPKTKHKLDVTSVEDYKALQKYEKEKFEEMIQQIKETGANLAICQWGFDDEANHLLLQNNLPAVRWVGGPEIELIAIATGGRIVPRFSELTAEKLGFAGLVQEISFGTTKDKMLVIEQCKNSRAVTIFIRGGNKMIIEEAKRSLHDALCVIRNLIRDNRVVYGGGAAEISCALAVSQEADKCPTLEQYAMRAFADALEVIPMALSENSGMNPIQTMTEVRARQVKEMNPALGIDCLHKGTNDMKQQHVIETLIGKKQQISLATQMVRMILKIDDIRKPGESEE

**Q.** USO1, O60763 was tested. Which cross-linked residues did it give?
**A.** S164 - S329

**Q.** For CCT8, P50990, which cross-linked residues is on record?
**A.** K270 - K236

**Q.** For CCT5, P48643, which cross-linked residues is on record?
**A.** K89 - K55
